Bioassay records as filed in PubChem BioAssay.
CtBP-E1A inh: qHTS Assay for Inhibitors of the CtBP/E1A Interaction; CtBP / adenovirus E1A interaction (AlphaScreen); AlphaScreen GST-E1A/His-CtBP binding, 1536-well; active compounds read low; activity change, % (no concentration beside the values); actives 0.49% (n = 340,000); in the data active = activity change below about -65%; inconclusive = mostly about -30% to -63%
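GST-E1A and His-tagged CtBP (125 nM each as 5X stock) were preincubated with pin-transferred compound for 2 h at 37 °C in the dark, then glutathione donor and nickel acceptor beads were added for 1 h before AlphaScreen reading.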
Six1-Eya2 blk: qHTS Assay for Inhibitors of the Six1/Eya2 Interaction. AlphaScreen GST-Six1/His-Eya2 binding, biochemical; active compounds read low. Homeobox protein SIX1 (Homo sapiens) + Protein phosphatase EYA2 (Homo sapiens), …. activity change, % (no concentration beside the values). actives 0.56% (n = 360,000). AID 651725, 2012; in the data active = activity change below about -65%; inconclusive = mostly about -30% to -63%
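GST-Six1 + His-Eya2 (5X stock: 250/500 nM); Tris pH 8.0, 300 mM NaCl, 0.05% BSA, 0.02% Tween 20; GSH donor/Ni acceptor beads; 1 h 37 °C dark; AlphaScreen readout.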
BAZ2B inh: qHTS Assay for Inhibitors of BAZ2B. Bromodomain adjacent to zinc finger domain protein 2B (Homo sapiens), Q9UIF8. AlphaScreen BAZ2B-H3K14Ac peptide displacement. Potency, µM (titrated, usually from 114 µM), hits mostly inhibitors. actives 4.4% (n = 360,000); also: nearly all actives have a fitted effect of over 60% in size
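AlphaScreen displacement of biotin-H3(5-23)K14Ac peptide (50 nM final) from BAZ2B (50 nM final) in PBS pH 7.4, 0.01% Tween-20; complex preformed 30 min RT, then compounds (top 110 uM) 30 min RT, beads 20 min dark.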
JMJD2A Tudor: qHTS Assay for Inhibitors of JMJD2A-Tudor Domain | actives 4.4% (n = 390,000) | AlphaScreen JMJD2A-Tudor / H3K4me3 peptide binding | Potency, µM (series often up to 114 µM), usual class: inhibitors; also: nearly all actives have a fitted effect of over 50% in size
G9a inh: qHTS Assay for Inhibitors of Histone Lysine Methyltransferase G9a. G9a H3K9 monomethylation, AlphaScreen, 2 h. Histone-lysine N-methyltransferase EHMT2 (Homo sapiens), Q96KQ7. actives 8.8% (n = 350,000). AID 504332, 2011. Potency, µM (series often up to 102 µM), usual class: inhibitors; also: nearly all actives have a fitted effect of over 75% in size
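Readings reflect AlphaScreen signal from monomethyl-H3K9 antibody detection. HMT at 20 nM; substrate b-H3K9 500 nM; cofactor SAM 20 uM; 2 h RT reaction; compounds tested as titrations in qHTS with 15 min preincubation.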
HP1b binding inh: HTS for Inhibitors of HP1-beta Chromodomain Interactions with Methylated Histone Tails; AlphaScreen HP1-beta / biotin-H3K9me3 peptide binding; Potency, µM (top dose mostly 114 µM), most hits filed as inhibitors; actives 0.56% (n = 390,000); also: nearly all actives have a fitted effect of over 70% in size
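Compound inhibition of the preformed complex between 50 nM HP1-beta and 50 nM biotinylated H3K9me3 peptide was read by AlphaScreen. Buffer was PBS pH 7.4 with 0.01% Tween-20. Incubations ran 30 min at room temperature, with 10 ug/mL donor/acceptor beads.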
Hits are given with their value; – = inactive; ? = inconclusive; · = not tested or not shown; [ ] = another dose, or the depositor's remark. Compounds with a hit are over-represented: about 10% of the library has one in this group of screens. Unless noted, calls follow the shape of the dose curve; as a rule, active = well fitted inhibition curve with a large enough effect; inconclusive = small, poorly fitted or top-dose-only effect; inactive = no such curve, though single readings can be large or run the other way.

SMILES | CtBP-E1A inh | Six1-Eya2 blk | BAZ2B inh | JMJD2A Tudor | G9a inh | HP1b binding inh
CCOc1cc(N2CCOCC2)c(OCC)cc1NC(=O)COC(=O)COc1ccc(C#N)cc1 | – | – | – | – | – | –
COc1ccc(C2c3c(oc4ccccc4c3=O)C(=O)N2CCN2CCOCC2)cc1OC (stereo not given) | – | – | · | – | · | –
O=C(Nc1ccccc1Cl)OCc1cncs1 | – | – | – | – | – | –
O=C1CCCC2=C1C(c1ccc(Cl)cc1)C1C(=O)c3ccccc3C1=N2 (stereo not given) | – | ? | ? | ? | ? | –
Oc1ccc(C(=S)N2CCCCCC2)cc1 | – | – | – | – | 31.6µM | –
O=S(=O)(Nc1ccc(-n2cccc2)cc1)c1ccc(F)cc1 | · | – | ? | –[11.4 µM] | 50µM | ?
COCCCn1c(=S)[nH]c2ncccc2c1=O | – | – | – | ? | 44.7µM | –
CC(C)(C)c1ccc(C(=O)NNC(=S)NCC2CCCO2)cc1 (stereo not given) | – | – | – | – | – | –
Cc1cc(N2C(=O)C(O)=C(C(=O)c3ccco3)C2c2ccc([N+](=O)[O-])cc2)no1 (stereo not given) | – | – | ? | – | 89.1µM | –
Cc1cnc(CNC(=O)c2csc([C@H]3C[C@H](O)[C@@H](CO)O3)n2)cn1 | – | – | · | · | · | ·
CN(C)c1ccc(C=C2C=Cc3ccccc32)cc1 | – | -71 | · | 14µM | · | ?
COc1cc(/C=C2\C(=N)N3N=CSC3=NC2=O)cc(Br)c1OC(=O)c1ccco1 | · | – | – | – | ? | –
O=C1C=CC(=O)c2c(O)c(CO)c(CO)c(O)c21 | – | -70 | · | 2.2µM | · | 3.2µM
Nc1c(Cl)c(Cl)nc(C(=O)OCC(=O)N2CCCC2=O)c1Cl | – | – | – | – | – | –
COc1cc(CN(C)Cc2ccccc2)cc(OC)c1O | – | – | – | – | 8.9µM | –
O=C(CNC(=O)c1ccco1)Nc1ccc(F)cc1 | -96 | – | – | – | –[12.7 µM] | –
Cn1cc([N+](=O)[O-])c(C(=O)N/N=C/c2ccc3c(c2)OCO3)n1 | – | – | – | – | · | –
COc1ccc2ccccc2c1/C=N\n1c(C)cc(C)c(C(N)=O)c1=O | – | – | ? | – | –[0.501 µM] | –
COCCNC(=O)CSc1ccccc1C(=O)NC1CCSc2ccccc21 (stereo not given) | – | – | – | – | 35µM | –
O=[N+]([O-])c1cccc(-c2n[nH]c(=S)n2Cc2ccccc2)c1 | – | – | – | 79µM | 1.8µM | –
COc1cc2c(cc1NC(=S)NC(=O)/C=C/c1ccco1)oc1ccccc12 | – | – | – | – | – | –
O=C(O)CC(NS(=O)(=O)c1ccc(Br)cc1)c1ccco1 (stereo not given) | – | – | – | – | 79.4µM | –
COc1cc(S(=O)(=O)Nc2ccc(C)cc2)ccc1N=Cc1c(C)[nH]n(-c2ccccc2)c1=O | ? | ? | ? | ? | – | –
Cc1ccc2nc(-c3ccc(C)o3)c(NC3CCCC3)n2c1 | · | · | · | ? | · | –
COc1cc2c3c(c1)/C(=C1/SC(NC(C)=O)=NC1=O)C(=O)N3C(C)(C)C=C2C | – | – | 20µM | ? | ? | ?
Cc1nccn1CC(=O)c1ccc(O)c(O)c1 | – | – | 56µM | 20µM | –[0.501 µM] | –
COc1cc(/C=N/NC(=O)CNC(=O)c2ccncc2)ccc1O | – | – | – | – | · | –
